# Measured values reported in the supplement of paper PMC11732987, “Enantioselective OTUD7B fragment discovery through chemoproteomics screening and high-throughput optimisation” (Communications Chemistry, 2025).
# Unmarked numbers belong to inactive results.
# Columns and labels:
# Test in all cases: log2 ratio of Biotin-Ahx-Ub-VS probe labelling (fragment/DMSO); higher = less target engagement (more negative = stronger competition), active = hit call of the paper (q ≤ 0.05, log2 ratio ≤ -1)
# Settings in all cases: compound concentration: 200 uM; treatment time: 3 h
# ALG13 = target: T1, ALG13 (UniProt Q9NP73)
# T1 sequence (whole entry): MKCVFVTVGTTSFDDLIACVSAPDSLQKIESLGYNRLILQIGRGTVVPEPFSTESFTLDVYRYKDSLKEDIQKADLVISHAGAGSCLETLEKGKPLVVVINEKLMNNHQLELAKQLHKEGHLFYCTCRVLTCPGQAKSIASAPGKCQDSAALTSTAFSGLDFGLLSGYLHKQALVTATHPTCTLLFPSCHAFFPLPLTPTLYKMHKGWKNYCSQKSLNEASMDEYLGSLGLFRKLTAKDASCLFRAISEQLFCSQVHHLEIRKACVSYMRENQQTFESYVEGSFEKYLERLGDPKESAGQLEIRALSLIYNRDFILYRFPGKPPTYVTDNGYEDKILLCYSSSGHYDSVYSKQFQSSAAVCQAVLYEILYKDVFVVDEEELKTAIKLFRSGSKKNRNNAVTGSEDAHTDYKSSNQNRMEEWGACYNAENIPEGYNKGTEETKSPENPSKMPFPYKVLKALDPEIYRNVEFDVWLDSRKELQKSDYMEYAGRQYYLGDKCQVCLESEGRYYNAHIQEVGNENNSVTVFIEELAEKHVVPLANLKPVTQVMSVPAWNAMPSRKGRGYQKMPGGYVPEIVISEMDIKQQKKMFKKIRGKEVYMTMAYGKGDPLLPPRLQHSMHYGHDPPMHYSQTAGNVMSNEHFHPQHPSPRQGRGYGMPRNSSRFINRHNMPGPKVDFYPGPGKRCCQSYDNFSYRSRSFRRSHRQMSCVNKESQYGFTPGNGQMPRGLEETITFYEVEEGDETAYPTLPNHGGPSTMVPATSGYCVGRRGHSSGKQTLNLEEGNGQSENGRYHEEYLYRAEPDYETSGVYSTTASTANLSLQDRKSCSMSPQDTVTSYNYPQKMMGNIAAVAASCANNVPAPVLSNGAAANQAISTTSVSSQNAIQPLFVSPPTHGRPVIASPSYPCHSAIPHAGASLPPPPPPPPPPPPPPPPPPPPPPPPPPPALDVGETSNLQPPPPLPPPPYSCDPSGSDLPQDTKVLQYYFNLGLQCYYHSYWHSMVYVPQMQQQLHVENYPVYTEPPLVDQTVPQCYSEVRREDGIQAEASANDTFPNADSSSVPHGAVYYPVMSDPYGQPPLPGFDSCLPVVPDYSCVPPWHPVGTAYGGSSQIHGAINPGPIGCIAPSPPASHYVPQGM
# Summary of the method: (§1)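 Values give the average log2 ratio of fragment to vehicle, assessed by unpaired t-test on global-median-normalised Spectronaut label-free quantities. Proteins needed ≥2 unique peptides. HEK293T lysate (495 µg per sample) was treated in triplicate with fragment at 200 µM or vehicle for 3 h and then with Biotin-Ahx-Ub-VS at 0.5 µM final for 1 h. Labelled DUBs were NeutrAvidin-enriched, digested and run by diaPASEF LC-MS/MS.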
# ATXN3 = ATXN3 (UniProt P54252)
# Summary of the method: as §1
# BAP1 = target: T2, BAP1 (UniProt Q92560)
# T2 sequence (whole entry): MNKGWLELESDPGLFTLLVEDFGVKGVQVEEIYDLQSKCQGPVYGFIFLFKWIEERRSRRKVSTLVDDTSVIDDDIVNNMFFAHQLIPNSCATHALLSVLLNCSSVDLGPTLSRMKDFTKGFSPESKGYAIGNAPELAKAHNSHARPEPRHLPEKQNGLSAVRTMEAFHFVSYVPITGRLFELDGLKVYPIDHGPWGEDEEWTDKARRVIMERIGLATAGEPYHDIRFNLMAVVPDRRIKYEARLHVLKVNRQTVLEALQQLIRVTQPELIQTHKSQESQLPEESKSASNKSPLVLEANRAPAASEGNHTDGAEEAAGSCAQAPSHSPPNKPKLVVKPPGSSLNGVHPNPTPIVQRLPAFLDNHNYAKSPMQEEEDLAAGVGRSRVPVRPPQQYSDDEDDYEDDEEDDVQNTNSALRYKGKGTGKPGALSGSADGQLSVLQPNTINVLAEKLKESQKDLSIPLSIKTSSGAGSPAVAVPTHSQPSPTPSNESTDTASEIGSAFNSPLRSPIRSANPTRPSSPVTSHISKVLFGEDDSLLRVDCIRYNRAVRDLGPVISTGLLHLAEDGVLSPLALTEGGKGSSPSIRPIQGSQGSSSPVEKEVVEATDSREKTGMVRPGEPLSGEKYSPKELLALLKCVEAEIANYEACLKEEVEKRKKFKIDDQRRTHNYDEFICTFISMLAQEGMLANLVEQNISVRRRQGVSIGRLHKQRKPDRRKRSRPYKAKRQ
# Summary of the method: as §1
# EIF3F = EIF3F (UniProt O00303)
# Summary of the method: as §1
# EIF3H = EIF3H (UniProt O15372)
# Summary of the method: as §1
# FAM105A = target: T3, FAM105A (UniProt Q9NUU6)
# T3 sequence (whole entry): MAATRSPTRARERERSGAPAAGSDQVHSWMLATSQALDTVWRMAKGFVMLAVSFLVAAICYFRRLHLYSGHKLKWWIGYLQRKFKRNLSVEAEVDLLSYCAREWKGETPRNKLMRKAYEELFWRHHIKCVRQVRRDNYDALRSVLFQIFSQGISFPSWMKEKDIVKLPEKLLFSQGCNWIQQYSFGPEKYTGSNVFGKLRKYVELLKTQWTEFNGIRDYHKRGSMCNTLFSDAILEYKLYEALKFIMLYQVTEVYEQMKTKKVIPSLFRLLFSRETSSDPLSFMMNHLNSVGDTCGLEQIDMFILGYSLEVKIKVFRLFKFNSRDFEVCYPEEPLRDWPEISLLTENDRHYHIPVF
# Summary of the method: as §1
# OTUB1 = OTUB1 (UniProt Q96FW1)
# Summary of the method: as §1
# OTUD4 = target: T4, OTUD4 (UniProt Q01804)
# T4 sequence (whole entry): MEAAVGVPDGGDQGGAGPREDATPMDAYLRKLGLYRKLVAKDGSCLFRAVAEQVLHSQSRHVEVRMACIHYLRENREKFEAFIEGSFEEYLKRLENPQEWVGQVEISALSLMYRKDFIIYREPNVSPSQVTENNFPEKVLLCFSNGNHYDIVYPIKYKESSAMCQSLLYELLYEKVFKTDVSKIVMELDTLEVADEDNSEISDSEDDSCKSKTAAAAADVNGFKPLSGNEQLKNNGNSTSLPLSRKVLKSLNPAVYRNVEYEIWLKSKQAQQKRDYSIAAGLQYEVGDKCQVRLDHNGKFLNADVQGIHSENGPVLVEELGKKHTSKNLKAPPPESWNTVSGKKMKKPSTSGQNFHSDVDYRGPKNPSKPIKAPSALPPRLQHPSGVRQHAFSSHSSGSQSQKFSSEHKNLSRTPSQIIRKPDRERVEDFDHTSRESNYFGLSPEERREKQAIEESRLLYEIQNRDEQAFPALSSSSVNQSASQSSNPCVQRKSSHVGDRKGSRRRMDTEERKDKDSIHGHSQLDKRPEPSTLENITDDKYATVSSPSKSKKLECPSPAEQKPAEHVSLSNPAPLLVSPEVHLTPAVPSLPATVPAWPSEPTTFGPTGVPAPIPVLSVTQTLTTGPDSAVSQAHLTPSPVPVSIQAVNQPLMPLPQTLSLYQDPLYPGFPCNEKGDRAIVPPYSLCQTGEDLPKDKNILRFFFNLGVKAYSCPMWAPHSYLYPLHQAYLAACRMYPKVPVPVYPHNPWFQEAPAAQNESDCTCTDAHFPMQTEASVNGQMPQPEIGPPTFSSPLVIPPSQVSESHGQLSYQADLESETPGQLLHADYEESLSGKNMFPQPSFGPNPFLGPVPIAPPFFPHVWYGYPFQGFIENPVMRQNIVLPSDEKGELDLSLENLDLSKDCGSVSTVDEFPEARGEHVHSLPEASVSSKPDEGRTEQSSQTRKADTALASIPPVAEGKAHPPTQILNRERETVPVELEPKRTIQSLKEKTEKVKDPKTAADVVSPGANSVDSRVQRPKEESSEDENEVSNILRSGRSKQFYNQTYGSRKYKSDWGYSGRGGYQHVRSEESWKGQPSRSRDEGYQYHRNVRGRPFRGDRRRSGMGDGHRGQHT
# Summary of the method: as §1
# OTUD5 = target: T5, OTUD5 (UniProt Q96G74)
# T5 sequence (whole entry): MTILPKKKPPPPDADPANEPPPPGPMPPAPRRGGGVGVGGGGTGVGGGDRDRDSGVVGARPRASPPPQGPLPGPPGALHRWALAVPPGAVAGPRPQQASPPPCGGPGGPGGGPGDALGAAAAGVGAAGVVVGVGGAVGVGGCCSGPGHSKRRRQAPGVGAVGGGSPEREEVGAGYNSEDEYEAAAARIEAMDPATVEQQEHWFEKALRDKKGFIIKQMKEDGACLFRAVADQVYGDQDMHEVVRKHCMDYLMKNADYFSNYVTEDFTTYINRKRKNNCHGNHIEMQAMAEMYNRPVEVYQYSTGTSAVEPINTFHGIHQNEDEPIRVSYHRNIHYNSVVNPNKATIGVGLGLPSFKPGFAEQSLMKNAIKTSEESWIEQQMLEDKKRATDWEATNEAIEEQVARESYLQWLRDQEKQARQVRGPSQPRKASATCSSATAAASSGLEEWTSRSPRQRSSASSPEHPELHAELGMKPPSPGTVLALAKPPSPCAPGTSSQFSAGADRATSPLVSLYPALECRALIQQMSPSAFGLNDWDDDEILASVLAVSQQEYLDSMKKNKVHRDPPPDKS
# Summary of the method: as §1
# EIF3F, sequence (O00303 whole entry): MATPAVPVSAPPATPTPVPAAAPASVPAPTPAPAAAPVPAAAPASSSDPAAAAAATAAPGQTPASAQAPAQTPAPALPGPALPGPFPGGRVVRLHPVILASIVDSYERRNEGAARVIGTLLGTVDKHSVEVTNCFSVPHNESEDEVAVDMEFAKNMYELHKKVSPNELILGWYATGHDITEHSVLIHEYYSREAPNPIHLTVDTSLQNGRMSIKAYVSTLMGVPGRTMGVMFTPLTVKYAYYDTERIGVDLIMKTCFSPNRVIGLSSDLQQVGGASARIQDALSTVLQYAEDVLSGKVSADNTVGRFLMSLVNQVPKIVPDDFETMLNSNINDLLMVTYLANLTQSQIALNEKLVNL
# EIF3H, sequence (O15372 whole entry): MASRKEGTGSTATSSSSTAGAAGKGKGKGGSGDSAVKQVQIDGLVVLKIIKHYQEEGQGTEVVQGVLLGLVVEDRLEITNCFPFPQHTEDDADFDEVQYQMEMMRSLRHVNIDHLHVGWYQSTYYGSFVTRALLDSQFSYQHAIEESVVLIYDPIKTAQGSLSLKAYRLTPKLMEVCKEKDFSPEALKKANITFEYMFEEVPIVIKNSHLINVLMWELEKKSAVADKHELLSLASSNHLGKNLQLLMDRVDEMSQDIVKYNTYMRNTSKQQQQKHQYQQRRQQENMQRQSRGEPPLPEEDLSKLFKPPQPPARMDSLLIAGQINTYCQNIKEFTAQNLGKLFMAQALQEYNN
# ATXN3, sequence (P54252 whole entry): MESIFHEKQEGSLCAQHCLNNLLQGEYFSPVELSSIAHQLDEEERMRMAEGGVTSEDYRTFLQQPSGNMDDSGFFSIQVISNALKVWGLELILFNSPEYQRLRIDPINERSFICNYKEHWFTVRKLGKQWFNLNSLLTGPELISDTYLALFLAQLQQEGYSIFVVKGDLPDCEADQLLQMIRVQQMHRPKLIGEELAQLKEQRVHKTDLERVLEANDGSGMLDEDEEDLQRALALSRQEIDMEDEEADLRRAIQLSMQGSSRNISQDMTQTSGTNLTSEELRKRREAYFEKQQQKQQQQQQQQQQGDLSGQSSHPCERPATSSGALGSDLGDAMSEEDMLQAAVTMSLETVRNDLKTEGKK
# OTUB1, sequence (Q96FW1 whole entry): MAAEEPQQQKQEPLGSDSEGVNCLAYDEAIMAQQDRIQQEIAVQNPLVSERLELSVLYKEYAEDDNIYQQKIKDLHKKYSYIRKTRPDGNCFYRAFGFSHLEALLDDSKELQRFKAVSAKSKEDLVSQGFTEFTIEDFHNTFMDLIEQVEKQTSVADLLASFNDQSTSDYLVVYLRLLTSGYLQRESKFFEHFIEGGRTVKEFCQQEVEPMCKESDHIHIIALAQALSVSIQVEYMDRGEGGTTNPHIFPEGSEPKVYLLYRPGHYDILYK
smiles,measurement,setting,value
O=C(CCl)N1CCc2ccccc2C(O)C1 (centres undefined),log2 ratio of Biotin-Ahx-Ub-VS probe labelling,ALG13,0.0799
same,log2 ratio of Biotin-Ahx-Ub-VS probe labelling,ATXN3,-0.585
same,log2 ratio of Biotin-Ahx-Ub-VS probe labelling,BAP1,-0.705
same,log2 ratio of Biotin-Ahx-Ub-VS probe labelling,EIF3F,-0.125
same,log2 ratio of Biotin-Ahx-Ub-VS probe labelling,EIF3H,-0.359
same,log2 ratio of Biotin-Ahx-Ub-VS probe labelling,FAM105A,-0.413
same,log2 ratio of Biotin-Ahx-Ub-VS probe labelling,OTUB1,0.0821
same,log2 ratio of Biotin-Ahx-Ub-VS probe labelling,OTUD4,-0.69
same,log2 ratio of Biotin-Ahx-Ub-VS probe labelling,OTUD5,-1.31 (active)
